A number with no mark means an inactive call. For some assays here: Measured potencies and affinities stand elsewhere. Active and inactive are the calls of the source. Unless noted, no rule for the calls is given here.
Assays:
[1] = antimalarial activity against Dd2 strain (AID 2302;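 active = growth inhibition above 50% at the single 2 µM test dose, taken to imply half-maximal potency below 2 µM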;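 also: 0% = DMSO untreated growth and 100% = chloroquine plus artemisinin killed control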); conditions: P. falciparum Dd2 in RBCs, LDH growth readout, 72 h; at 2 µM; active compounds read high
[2] = human hepatoma cell viability loss – ATP luminescence, cytotoxicity control for P. falciparum antimalarial project, primary screen (AID 2303;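 active = inhibition above 50%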;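 also: 0% = DMSO wells and 100% = digitonin-killed cells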); conditions: HepG2 viability, 24-48 h, at 10 µM, active compounds read high
[3] = molecular target: L-lactate dehydrogenase (Plasmodium falciparum (isolate CDC / Honduras)) (UniProt Q27743); assay: PfLDH activity inhibition – cell lysate, 3D7 strain, counter-screen for P. falciparum growth inhibition project (AID 2304);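 also: 0% = vehicle and 100% = reference inhibitor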; conditions: P. falciparum 3D7 crude extract, LDH APAD/NBT absorbance; at 2 µM; active compounds read high
[4] = inhibition of 3D7 malaria parasite growth – strain 3D7 (AID 2306);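 also: 0% = DMSO wells and 100% = chloroquine plus artemisinin control wells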; conditions: P. falciparum 3D7 erythrocytic growth, LDH absorbance, 72 h; at 2 µM; active compounds read high
[5] = molecular target: Calcium-dependent protein kinase 1 (Plasmodium falciparum (isolate 3D7)) (UniProt P62344); assay: PfCDPK1 kinase inhibitors, biochemical, TCAMS library (AID 1159585; cut-off not given, nearly all actives have IC50 up to about 0.98 µM;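 also: inhibitors leave more ATP so luminescence rises with inhibition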); conditions: recombinant PfCDPK1, Kinase-Glo ATP depletion luminescence
[6] = molecular target: Plasmodium falciparum protein kinase 6 (PK6, PF3D7_1337100) (UniProt Q8IDW1); assay: PfPK6 kinase inhibitors, biochemical, TCAMS library (AID 1159586); conditions: recombinant PfPK6, Kinase-Glo ATP depletion luminescence
[7] = molecular target: Protein kinase 7 (PK7), Plasmodium falciparum 3D7 (PF3D7_0213400) (UniProt Q7YTF7); assay: inhibition of Plasmodium PK7 catalytic activity – biochemical, TCAMS antimalarial set, Kinase-Glo luminescence (AID 1159587); conditions: recombinant PfPK7, Kinase-Glo ATP depletion luminescence
[8] = molecular target: Calcium-dependent protein kinase 4 (Plasmodium falciparum (isolate 3D7)) (UniProt Q8IBS5); assay: PfCDPK4 kinase inhibitors, biochemical, TCAMS library (AID 1159588; cut-off not given, nearly all actives have IC50 up to about 0.91 µM); conditions: recombinant PfCDPK4, Kinase-Glo ATP depletion luminescence
Sequence of Calcium-dependent protein kinase 4 (Plasmodium falciparum (isolate 3D7)) (Q8IBS5 whole entry, looked up): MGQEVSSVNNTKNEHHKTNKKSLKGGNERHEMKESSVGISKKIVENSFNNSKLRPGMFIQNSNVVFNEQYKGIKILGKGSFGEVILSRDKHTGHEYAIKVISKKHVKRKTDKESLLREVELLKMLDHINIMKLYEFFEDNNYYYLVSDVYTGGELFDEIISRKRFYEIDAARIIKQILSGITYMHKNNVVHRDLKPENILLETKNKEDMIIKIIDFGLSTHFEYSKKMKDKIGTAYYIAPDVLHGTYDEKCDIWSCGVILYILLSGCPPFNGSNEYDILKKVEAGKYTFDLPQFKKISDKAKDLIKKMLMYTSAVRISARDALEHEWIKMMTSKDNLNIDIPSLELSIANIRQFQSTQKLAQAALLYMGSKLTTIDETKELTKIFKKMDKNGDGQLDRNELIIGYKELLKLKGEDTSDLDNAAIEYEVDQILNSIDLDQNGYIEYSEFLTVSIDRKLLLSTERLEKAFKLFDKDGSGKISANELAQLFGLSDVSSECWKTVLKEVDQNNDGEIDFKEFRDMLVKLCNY

Sequence of L-lactate dehydrogenase (Plasmodium falciparum (isolate CDC / Honduras)) (Q27743 whole entry, looked up): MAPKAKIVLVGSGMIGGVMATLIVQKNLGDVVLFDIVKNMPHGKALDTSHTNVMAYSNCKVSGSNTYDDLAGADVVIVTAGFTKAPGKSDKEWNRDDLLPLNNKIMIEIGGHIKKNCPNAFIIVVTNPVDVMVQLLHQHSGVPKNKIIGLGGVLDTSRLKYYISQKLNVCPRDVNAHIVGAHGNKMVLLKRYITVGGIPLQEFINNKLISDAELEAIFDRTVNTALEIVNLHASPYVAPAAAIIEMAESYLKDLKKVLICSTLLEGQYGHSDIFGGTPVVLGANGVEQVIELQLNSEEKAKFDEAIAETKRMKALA
Sequence of Protein kinase 7 (PK7), Plasmodium falciparum 3D7 (PF3D7_0213400) (Q7YTF7 1-343): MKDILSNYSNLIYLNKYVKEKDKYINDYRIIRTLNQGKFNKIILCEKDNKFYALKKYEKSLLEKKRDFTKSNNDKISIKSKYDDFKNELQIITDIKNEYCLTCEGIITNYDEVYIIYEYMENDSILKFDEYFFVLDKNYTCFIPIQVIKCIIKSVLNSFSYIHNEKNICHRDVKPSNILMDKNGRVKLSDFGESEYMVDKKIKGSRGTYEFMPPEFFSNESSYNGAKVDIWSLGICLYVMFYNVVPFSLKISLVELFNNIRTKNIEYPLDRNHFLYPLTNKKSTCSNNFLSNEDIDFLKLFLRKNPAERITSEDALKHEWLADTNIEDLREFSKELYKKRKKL
Sequence of Calcium-dependent protein kinase 1 (Plasmodium falciparum (isolate 3D7)) (P62344 whole entry, looked up): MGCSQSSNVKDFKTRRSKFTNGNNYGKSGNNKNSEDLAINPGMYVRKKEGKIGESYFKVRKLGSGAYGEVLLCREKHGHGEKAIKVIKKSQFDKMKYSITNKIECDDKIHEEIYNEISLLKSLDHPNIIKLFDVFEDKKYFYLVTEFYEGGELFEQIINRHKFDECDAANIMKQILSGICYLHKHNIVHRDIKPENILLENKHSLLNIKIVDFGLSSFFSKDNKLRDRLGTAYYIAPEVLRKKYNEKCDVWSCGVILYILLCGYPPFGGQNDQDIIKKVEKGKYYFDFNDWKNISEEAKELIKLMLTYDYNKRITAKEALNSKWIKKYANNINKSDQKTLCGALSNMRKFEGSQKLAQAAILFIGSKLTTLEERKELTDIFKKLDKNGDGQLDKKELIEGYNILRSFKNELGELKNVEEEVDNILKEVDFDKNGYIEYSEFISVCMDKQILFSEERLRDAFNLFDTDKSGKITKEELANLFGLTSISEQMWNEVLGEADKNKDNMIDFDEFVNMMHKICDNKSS
Sequence of Plasmodium falciparum protein kinase 6 (PK6, PF3D7_1337100) (Q8IDW1 1-305): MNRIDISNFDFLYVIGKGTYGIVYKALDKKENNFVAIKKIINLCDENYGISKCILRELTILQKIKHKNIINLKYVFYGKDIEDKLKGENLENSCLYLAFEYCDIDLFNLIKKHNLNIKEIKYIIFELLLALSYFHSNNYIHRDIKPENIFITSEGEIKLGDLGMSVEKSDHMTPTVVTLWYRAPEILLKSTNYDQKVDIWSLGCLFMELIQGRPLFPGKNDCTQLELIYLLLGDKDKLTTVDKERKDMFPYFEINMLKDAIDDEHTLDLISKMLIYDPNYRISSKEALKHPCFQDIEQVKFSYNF

| SMILES | growth inhibition [1] | inhibition [2] | inhibition [3] [%] | growth inhibition [4] | outcome [5] | outcome [6] | outcome [7] | outcome [8] |
| --- | --- | --- | --- | --- | --- | --- | --- | --- |
| CCN(CCC1(c2ccc(Cl)c(Cl)c2)CN(C(=O)c2cc(OC)c(OC)c(OC)c2)CCO1)[C@@H]1C[C@@H]2c3ccccc3C[C@@H]21 (stereo not given in full) | 65% (active) | 26% | -4 | 80% (active) | inactive | inactive | inactive | inactive |
| OCCCCCCN=Cc1[nH]c(=S)sc1O | 1% | 7% | 4 | 91% (active) | inactive | inactive | inactive | inactive |
| Cc1cc2c(cc1Cl)N(C(=O)Nc1cc(F)cc(-c3cncnc3)c1)CC2 | 59% (active) | -4% | -6 | 96% (active) | inactive | inactive | inactive | inactive |
| CN1CCC(C(=O)Nc2cccc(-c3ccc(-c4nc5ccc(C(F)(F)F)cc5[nH]4)cc3)c2)CC1 | 99% (active) | 38% | -4 | 100% (active) | inactive | inactive | inactive | inactive |
| Cc1cc(NC(=O)c2ccc(-c3ccccc3)cc2)no1 | 57% (active) | 5% | 0 | 83% (active) | inactive | inactive | inactive | inactive |
| COc1cc2nc(N3CCC(CNC(=O)c4ccc(-c5ccc(C(=O)N(C)C)cc5OCCO)cc4)CC3)nc(N)c2cc1OC | 8% | -7% | -1 | 100% (active) | inactive | inactive | inactive | inactive |
| C=CCn1c(SCc2c(C)noc2C)nc2scc(-c3cccs3)c2c1=O | 34% | 13% | 0 | 88% (active) | inactive | inactive | inactive | inactive |
| CC(C)CNCc1cccc(-c2cccc(CNC3CCN(Cc4ccccc4)CC3)c2)c1 | 99% (active) | 32% | -2 | 102% (active) | inactive | inactive | inactive | inactive |
| Cc1ccc(-c2ccc3c(c2)C=C(C(=O)NCC2CCN(CC4CCN(C(=O)/C=C/c5ccc(Cl)c(Cl)c5)CC4)CC2)CCC3)cc1 | 70% (active) | 96% (active) | -7 | 99% (active) | inactive | inactive | inactive | inactive |
| CC(C)N1CCC(N(Cc2ccc(-c3ccc(C(F)(F)F)cc3)cc2)C(=O)Cn2c(SCc3cccc(F)c3F)cc(=O)c3c2CCC3)CC1 | 42% | 44% | -6 | 88% (active) | inactive | inactive | inactive | inactive |
| C=C(C)COc1ccc(-c2n[nH]c(C(F)(F)F)c2-c2ccccc2OC)c(O)c1 | 72% (active) | 19% | -5 | 98% (active) | inactive | inactive | inactive | inactive |
| COc1ccc2c(c1)OC(C)(C)CC2=NOS(=O)(=O)c1ccc(C)cc1 | 12% | 10% | 4 | 97% (active) | inactive | inactive | inactive | inactive |
| O=C(Nc1nc(-c2ccccn2)cc2ccccc12)c1cccc(Cl)c1 | 72% (active) | 59% (active) | -3 | 96% (active) | inactive | inactive | inactive | inactive |
| Cc1csc(-c2nc(NCc3cccnc3)ncc2-c2ccsc2)n1 | 74% (active) | -5% | -1 | 87% (active) | inactive | inactive | inactive | inactive |
| O=C(NC1CCN(Cc2ccccc2)CC1)c1ccc(CNC2CCN(Cc3ccccc3)CC2)cc1 | 58% (active) | 14% | 3 | 99% (active) | inactive | inactive | inactive | inactive |
| N#Cc1cc([N+](=O)[O-])ccc1-n1nc(-c2cccc(Cl)c2)n(Cc2ccco2)c1=S | 100% (active) | 12% | -1 | 101% (active) | inactive | inactive | inactive | inactive |
| CN1CCN(CC(O)CNC(=O)Nc2ccc(Br)cc2)CC1 (stereo not given) | 100% (active) | 5% | -2 | 100% (active) | inactive | inactive | inactive | inactive |
| Cc1[nH]c(C)c([N+](=O)[O-])c(=O)c1-c1ccc(Oc2ccccc2)cc1 | 97% (active) | 11% | 3 | 98% (active) | inactive | inactive | inactive | inactive |
| Cc1nn(C2CCS(=O)(=O)C2)c(C)c1C1Nc2ccccc2C(=O)N1Cc1ccc2c(c1)OCO2 (stereo not given) | 93% (active) | 7% | 2 | 98% (active) | inactive | inactive | inactive | inactive |
| Cc1cc(OCCCN2CCCCC2)ccc1NC(=O)COc1ccc(Cl)cc1C(=O)c1cc(Cl)cc(C#N)c1 | 16% | 28% | -8 | 93% (active) | inactive | inactive | inactive | inactive |

| SMILES | growth inhibition [1] | inhibition [2] | inhibition [3] [%] | growth inhibition [4] | outcome [5] | outcome [6] | outcome [7] | outcome [8] |
| --- | --- | --- | --- | --- | --- | --- | --- | --- |
| COc1ccccc1C1CC(c2ccccc2)=NN1C(=O)c1ccccc1 (stereo not given) | 93% (active) | 13% | -3 | 100% (active) | inactive | inactive | inactive | inactive |
| Cc1noc(C)c1-c1ccc2c(Nc3cccc4c3-c3ccccc3C4=O)c(C(=O)NCc3ccccc3I)cnc2c1 | 99% (active) | 27% | 2 | 99% (active) | inactive | inactive | inactive | inactive |
| CN1CCN(CC(=O)Nc2ccc(-c3ccc(-c4nc5ccccc5[nH]4)cc3)cc2)CC1 | 80% (active) | 18% | -1 | 98% (active) | inactive | inactive | inactive | inactive |
| CCCCc1ccc(-c2c(N)nc(N)nc2CC)cc1 | 0% | 63% (active) | -1 | 95% (active) | inactive | inactive | inactive | inactive |
| OCCc1ccc(Nc2nccc(-c3nnc4ccccn34)n2)cc1 | 46% | 63% (active) | 6 | 93% (active) | inactive | inactive | inactive | inactive |
| O=C(Nc1ccc(-c2cccc(-c3nc4ccc(C(F)(F)F)cc4[nH]3)c2)cc1)c1ccncc1 | 23% | 63% (active) | -4 | 101% (active) | inactive | inactive | inactive | inactive |
| CC(C)(C)c1cc(C(=O)Nc2ccc(C(=N)N)cc2)c(O)c(C(C)(C)C)c1 | 88% (active) | 4% | -2 | 101% (active) | inactive | inactive | inactive | inactive |
| O=C(Nc1cc(Cl)cc(Cl)c1)c1cc(Cl)c(=O)n(Cc2cccc(Cl)c2)c1 | 62% (active) | 8% | 2 | 100% (active) | inactive | inactive | inactive | inactive |
| CC(C)(C)c1ccc2nc(-c3ccc(/C=C/C(=O)NC4CCN(Cc5ccccc5)CC4)cc3)[nH]c2c1 | 96% (active) | 45% | -2 | 101% (active) | inactive | inactive | inactive | inactive |
| Cc1cccc(C)c1C1CCN(C2CCC(NC(=O)/C=C/c3ccccc3)CC2)CC1 (stereo not given) | 45% | 42% | -1 | 100% (active) | inactive | inactive | inactive | inactive |
| NC1CCN(CCc2ccc(NS(=O)(=O)c3ccc(-c4ccccc4)cc3)cc2)CC1 | 19% | 17% | 0 | 100% (active) | inactive | inactive | inactive | inactive |
| N#Cc1ccc(-c2ccc(C(=O)NCCCCN3CCC(c4ccncc4)CC3)cc2)cc1 | 16% | 34% | -3 | 94% (active) | inactive | inactive | inactive | inactive |
| CCC(=O)Nc1nnc(Cc2ccc(OC)c(OC)c2)s1 | 1% | -4% | -2 | 93% (active) | inactive | inactive | inactive | inactive |
| COc1ccc2nccc([C@@H](O)CN3CCC(NCc4nc5cc(F)c(F)cc5[nH]4)CC3)c2c1 | 36% | 12% | -1 | 96% (active) | inactive | inactive | inactive | inactive |
| O=C(Nc1cccc(F)c1)NC1CCN(c2ccnc3cc(Cl)ccc23)CC1 | 37% | 11% | -4 | 96% (active) | inactive | inactive | inactive | inactive |
| O=S(=O)(NCCN1CCCC1)c1ccc(-c2ccc(CNCc3ccccc3)cc2)cc1 | 28% | 47% | 5 | 99% (active) | inactive | inactive | inactive | inactive |
| CC(C)c1sc(N2CCN(C)CC2)nc1C(=O)Nc1ccc(F)cc1C(F)(F)F | 99% (active) | 3% | 4 | 101% (active) | inactive | inactive | inactive | inactive |
| CN(C)CCOc1cc(O)c2c(c1)OC(C)(C)C=C2c1cccs1 | 10% | 29% | -2 | 99% (active) | inactive | inactive | inactive | inactive |
| Cc1cc2nc(-c3ccc(/C=C/C(=O)NCc4ccc(Cl)c(Cl)c4)cc3)[nH]c2cc1C | 83% (active) | 32% | -1 | 98% (active) | inactive | inactive | inactive | inactive |
| Cc1cccc(C(=O)NCCCN2CCC(NC(=O)/C=C/c3ccc(Cl)c(Cl)c3)CC2)c1 | 23% | 39% | 1 | 98% (active) | inactive | inactive | inactive | inactive |
